Our source for the composite z-score and z-score values is PubChem BioAssay.

Activity calls are given as the source filed them.

For assay [1], the system named is Plasmodium falciparum Sir2 (PF13_0152, Sir2A). In words: Plasmodium falciparum Sir2A binding compounds – biochemical, small-molecule microarray, 635 nm fluorescence, primary screen (AID 1098).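 Further: score merges spot fluorescence intensity with its signal-to-noise ratio.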 To be noted: fluorescence 635 nm, higher = more signal.
Assay [2] is described as follows: probe aDKK1 binding to arrayed compounds – biochemical, biotinylated probe, 635/667 nm fluorescence, primary screen (AID 1099).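 Further: score merges 667nm spot fluorescence with signal to noise across triplicate slides.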 As to conditions: small-molecule microarray, higher = more signal.
A short description of assay [3]: probe aCHRDL2 binding to arrayed compounds – biochemical, biotinylated probe, 635/667 nm fluorescence, primary screen (AID 1100). To be noted: small-molecule microarray, higher = more signal.
The nature of assay [4]: change in splice reporter luminescence, either direction, cell-based, HEK293, spliceosome inhibition project, primary screen (AID 1101).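 Further: HEK293 cells carrying a splicing-competent luciferase reporter gene; test concentration not given here.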 As to conditions: HEK293 splicing luciferase reporter, 24 h, higher = more signal, called active from +8 up or from −8 down. In general terms: In a reporter assay the amount or activity of a reporter protein is the signal.
Assay [5] addresses Fibroblast growth factor 10 (Homo sapiens) (UniProt O15520). Description: compounds binding fibroblast growth factor 10 – biochemical, small-molecule microarray, 635 nm fluorescence, primary screen (AID 1102). As to conditions: FGF10 binding, fluorescence 635 nm, higher = more signal.
In assay [6] the test system is glycogen synthase kinase-3 (GSK3A per assay name; protocol says GSK3B). In words: compounds binding glycogen synthase kinase-3 – biochemical, small-molecule microarray, 635 nm fluorescence, GSK3A, primary screen (AID 1103). Further: the record names both GSK3A and GSK3B. As to conditions: fluorescence 635 nm, higher = more signal.
The target in assay [7] is Epidermal growth factor receptor (Homo sapiens) (UniProt P00533). In words: compounds binding epidermal growth factor receptor – biochemical, small-molecule microarray, 635 nm fluorescence, primary screen (AID 1104).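 Further: score merges 667 nm emission intensity with spot signal to noise over triplicate slides.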 As to conditions: EGFR binding, higher = more signal.
Sequence of Epidermal growth factor receptor (Homo sapiens) (P00533 whole entry, looked up): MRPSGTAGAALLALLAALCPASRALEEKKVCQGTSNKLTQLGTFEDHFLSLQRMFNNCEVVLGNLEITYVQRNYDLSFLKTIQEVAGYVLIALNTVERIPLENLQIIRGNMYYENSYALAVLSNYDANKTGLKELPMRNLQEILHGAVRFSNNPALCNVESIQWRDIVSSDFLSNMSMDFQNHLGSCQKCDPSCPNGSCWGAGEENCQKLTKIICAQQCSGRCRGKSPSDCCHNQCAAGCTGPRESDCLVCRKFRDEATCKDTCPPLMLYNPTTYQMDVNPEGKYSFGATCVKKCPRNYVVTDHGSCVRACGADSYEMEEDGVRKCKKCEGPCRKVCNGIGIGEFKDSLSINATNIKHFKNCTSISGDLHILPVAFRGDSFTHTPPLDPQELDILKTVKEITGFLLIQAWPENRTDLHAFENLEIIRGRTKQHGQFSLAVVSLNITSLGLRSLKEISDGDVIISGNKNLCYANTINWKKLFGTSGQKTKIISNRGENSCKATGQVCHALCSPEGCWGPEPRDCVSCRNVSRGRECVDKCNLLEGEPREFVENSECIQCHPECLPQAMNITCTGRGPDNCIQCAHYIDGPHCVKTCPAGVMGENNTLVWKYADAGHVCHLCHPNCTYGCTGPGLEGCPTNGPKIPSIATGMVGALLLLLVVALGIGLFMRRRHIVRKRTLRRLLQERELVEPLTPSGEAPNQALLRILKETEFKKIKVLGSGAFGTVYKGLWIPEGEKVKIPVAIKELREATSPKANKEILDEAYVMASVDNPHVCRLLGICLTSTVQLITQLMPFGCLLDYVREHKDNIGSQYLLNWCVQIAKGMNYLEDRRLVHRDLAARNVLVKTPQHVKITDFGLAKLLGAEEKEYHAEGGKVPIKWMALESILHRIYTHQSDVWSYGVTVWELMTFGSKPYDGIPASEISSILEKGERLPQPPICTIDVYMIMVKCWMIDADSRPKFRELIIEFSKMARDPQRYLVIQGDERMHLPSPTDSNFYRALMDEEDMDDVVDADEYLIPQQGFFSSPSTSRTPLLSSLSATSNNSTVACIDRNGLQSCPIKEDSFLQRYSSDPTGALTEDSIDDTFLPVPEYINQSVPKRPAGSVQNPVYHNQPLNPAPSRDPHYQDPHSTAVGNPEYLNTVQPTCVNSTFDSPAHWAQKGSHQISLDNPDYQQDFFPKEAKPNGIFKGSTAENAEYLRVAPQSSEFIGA
Assay [8] has as its target Follistatin-related protein 3 (Homo sapiens) (UniProt O95633). In words: compounds binding follistatin-related protein 3 – biochemical, small-molecule microarray, 635 nm fluorescence, primary screen (AID 1105).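 Further: score merges emission near 667 nm and signal to noise per printed spot across three slides.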 As to conditions: FSTL3 binding, higher = more signal.
In assay [9] the target is Dickkopf-related protein 1 (Homo sapiens) (UniProt O94907). In words: small molecules binding DKK1 protein – biochemical, small-molecule microarray, 635 nm fluorescence scan, primary screen (AID 1106).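 Further: score merges emission near 667 nm with signal to noise over three replicate slides.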 As to conditions: higher = more signal.
Sequence of Dickkopf-related protein 1 (Homo sapiens) (O94907 whole entry, looked up): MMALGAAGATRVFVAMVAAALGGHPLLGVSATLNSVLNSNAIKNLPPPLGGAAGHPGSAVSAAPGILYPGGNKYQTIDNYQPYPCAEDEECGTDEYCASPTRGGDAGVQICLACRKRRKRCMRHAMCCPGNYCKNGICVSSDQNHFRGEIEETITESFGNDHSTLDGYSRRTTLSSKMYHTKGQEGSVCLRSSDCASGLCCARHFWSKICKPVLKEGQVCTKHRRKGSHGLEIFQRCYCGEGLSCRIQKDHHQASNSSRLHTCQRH
The subject of assay [10] is Inhibin beta A chain (activin A). In words: small molecules binding activin A – biochemical, small-molecule microarray, 635 nm fluorescence scan, primary screen (AID 1107).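 Further: mouse activin A protein probed at 4.33 µg/mL on printed slides; score merges bound-protein fluorescence near 667 nm with spot signal-to-noise.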 As to conditions: INHBA, higher = more signal.
The test system of assay [11] is Human papillomavirus type 1a protein E7 (residues 44-93). In words: small molecules binding HPV E7 44-93 – biochemical, small-molecule microarray, residues 44-93, 635 nm fluorescence, primary screen (AID 1108).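 Further: E7 fragment applied at 1 µg/mL in TBST for 1 h at 4 C; score combines spot fluorescence with its signal to noise ratio.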 To be noted: fluorescence 635 nm, higher = more signal.
A short description of assay [12]: hepatitis C replication reporter changes, two-sided – Huh7 cells, luciferase reporter, HCV replication inhibitor project, primary screen (AID 1109).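 Further: huh7 hepatoma cells harbouring a luciferase neomycin HCV replicon reporter; luciferase luminescence as measure of HCV replicon replication; test concentration not given here.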 To be noted: Huh7 HCV replicon luciferase reporter, 48 h; higher = more signal.
For assay [13], the target named is Left-right determination factor 2 (Homo sapiens) (UniProt O00292). Description: small molecules binding LEFTY2 protein – biochemical, small-molecule microarray, 635 nm fluorescence scan, primary screen (AID 1110). To be noted: higher = more signal.
Sequence of Left-right determination factor 2 (Homo sapiens) (O00292 whole entry, looked up): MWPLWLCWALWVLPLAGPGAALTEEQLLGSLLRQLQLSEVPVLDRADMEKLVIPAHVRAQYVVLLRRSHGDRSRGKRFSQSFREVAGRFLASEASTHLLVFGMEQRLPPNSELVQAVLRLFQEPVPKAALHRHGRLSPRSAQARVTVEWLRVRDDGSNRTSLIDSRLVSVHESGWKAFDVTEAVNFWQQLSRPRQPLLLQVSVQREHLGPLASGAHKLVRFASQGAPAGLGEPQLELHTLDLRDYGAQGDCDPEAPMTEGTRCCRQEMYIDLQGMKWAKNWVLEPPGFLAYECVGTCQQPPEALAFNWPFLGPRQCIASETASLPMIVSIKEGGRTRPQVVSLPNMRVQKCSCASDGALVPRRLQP
Assay [14] deals with Calmodulin-1 (Homo sapiens) (UniProt P0DP23). Description: small molecules binding calmodulin-1 with EGTA – biochemical, small-molecule microarray, Cy5-labelled CALM1, profiling panel (AID 1111).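 Further: labelled calmodulin applied in Tris saline Tween buffer holding calcium plus EGTA and DTT.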 As to conditions: Cy5-CALM1 binding fluorescence, higher = more signal.
Assay [15] shares this target. In words: small molecules binding Ca-loaded calmodulin-1 – biochemical, small-molecule microarray, Cy5-labelled CALM1, plus calcium, artefact control for SMM control-protein annotation, profiling panel (AID 1112).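 Further: score merges spot fluorescence with signal to noise from triplicate slides.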 As to conditions: Cy5-CALM1 binding fluorescence, higher = more signal.
Assay [16] is described as follows: probe aWnt5a binding to arrayed compounds – biochemical, biotinylated probe, 635/667 nm fluorescence, primary screen (AID 1113).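 Further: score merges 667 nm fluorescence intensity with signal-to-noise per printed feature.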 To be noted: small-molecule microarray, higher = more signal.
Assay [17] in a line: probe aShh binding to arrayed compounds – biochemical, biotinylated probe, 635/667 nm fluorescence, primary screen (AID 1114).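 Further: probe is biotin-labelled aShh protein from a stem cell growth factor screen; measures binding of labelled protein to compounds printed on the slide; score merges feature fluorescence at 667 nm with signal-to-noise.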 To be noted: small-molecule microarray, higher = more signal.
The nature of assay [18]: probe aNog binding to arrayed compounds – biochemical, biotinylated probe, 635/667 nm fluorescence, primary screen (AID 1115).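 Further: probe is biotinylated aNog protein used at 0.15 µg/mL for 1 h at 4 C; z-score combines 667 nm fluorescence of each spot with its signal to noise.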 As to conditions: small-molecule microarray, higher = more signal.
The target of assay [19] is Torsin-1A-interacting protein 1 (Homo sapiens) (UniProt Q5JTV8). Description: compound microarray binding of lysate hLAP1 – cell lysate, small-molecule microarray, COS7 lysate, 635/667 nm fluorescence, primary screen (AID 1116). To be noted: 635 nm fluorescence, higher = more signal.
Sequence of Torsin-1A-interacting protein 1 (Homo sapiens) (Q5JTV8 whole entry, looked up): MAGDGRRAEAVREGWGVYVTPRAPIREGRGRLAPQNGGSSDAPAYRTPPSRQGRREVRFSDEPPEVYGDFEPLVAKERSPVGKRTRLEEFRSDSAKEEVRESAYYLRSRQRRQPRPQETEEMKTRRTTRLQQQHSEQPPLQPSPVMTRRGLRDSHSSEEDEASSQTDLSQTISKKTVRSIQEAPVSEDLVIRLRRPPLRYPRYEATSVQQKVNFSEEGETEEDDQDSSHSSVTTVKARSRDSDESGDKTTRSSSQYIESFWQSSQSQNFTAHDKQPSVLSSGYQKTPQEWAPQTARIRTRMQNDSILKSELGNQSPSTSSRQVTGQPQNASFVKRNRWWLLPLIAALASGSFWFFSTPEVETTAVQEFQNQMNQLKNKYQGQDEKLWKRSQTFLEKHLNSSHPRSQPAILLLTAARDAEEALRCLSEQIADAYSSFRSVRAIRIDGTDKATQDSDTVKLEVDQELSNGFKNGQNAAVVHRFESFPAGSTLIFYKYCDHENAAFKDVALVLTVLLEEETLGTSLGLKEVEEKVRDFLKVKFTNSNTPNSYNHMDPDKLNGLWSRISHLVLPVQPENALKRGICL
Assay [20] addresses Alpha-bungarotoxin (Bungarus multicinctus) (UniProt P60615). In words: compounds binding labelled alpha-BTX control protein – biochemical, small-molecule microarray, Alexa647 label, 635/667 nm fluorescence, artefact control for SMM control protein annotation, profiling panel (AID 1117). As to conditions: alpha-BTX-A647 binding fluorescence, higher = more signal.

Sequence of Alpha-bungarotoxin (Bungarus multicinctus) (P60615 whole entry, looked up): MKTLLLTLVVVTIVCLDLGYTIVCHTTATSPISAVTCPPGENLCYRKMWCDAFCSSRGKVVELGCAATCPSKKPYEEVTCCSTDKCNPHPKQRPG
Sequence of Follistatin-related protein 3 (Homo sapiens) (O95633 whole entry, looked up): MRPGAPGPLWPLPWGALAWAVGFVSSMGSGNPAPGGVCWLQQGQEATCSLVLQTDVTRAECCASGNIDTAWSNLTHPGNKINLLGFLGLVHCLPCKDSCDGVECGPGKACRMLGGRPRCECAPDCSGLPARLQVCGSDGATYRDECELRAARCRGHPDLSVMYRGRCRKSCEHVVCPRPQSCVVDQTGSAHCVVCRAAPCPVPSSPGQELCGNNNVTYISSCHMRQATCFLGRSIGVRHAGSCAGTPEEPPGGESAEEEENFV
Sequence of Fibroblast growth factor 10 (Homo sapiens) (O15520 whole entry, looked up): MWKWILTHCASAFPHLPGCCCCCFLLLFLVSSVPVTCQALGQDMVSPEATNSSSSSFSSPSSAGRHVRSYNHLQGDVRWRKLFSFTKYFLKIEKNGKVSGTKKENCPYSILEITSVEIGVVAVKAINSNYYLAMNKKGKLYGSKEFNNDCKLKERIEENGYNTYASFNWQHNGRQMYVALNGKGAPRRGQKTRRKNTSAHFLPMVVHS

Take `CC(C)C(=C=CC[C@H](O)c1ccc(OCCO)cc1)C[C@H](O)c1ccccn1`: the composite z-score is 0.471 in assay [1]; -0.0813 in assay [2]; -0.233 in assay [3]; 0.275 in assay [5]; 0.372 in [6]; -0.511 in assay [7]. The composite z-score in assay [8] was -0.11; in assay [9], -0.478; in assay [10] it was -0.262; in [11] it was 1.22; in [13] it was -0.0676; in assay [14] it was 0.0123. The composite z-score in assay [15] was -0.0896; in assay [16], -0.1; in [17], -0.0769; in assay [18] it was -0.132; in [19], 0.859; in [20], 1.6. Further, the figures for the z-score in [4] and in [12] were -0.544 (inactive) and -0.789, respectively.
As for `[N-]=[N+]=Nc1ccccc1[C@H]1OC(c2ccc(OCCCO)cc2)=N[C@@]1(CCS(=O)(=O)c1ccccc1)C(=O)NCCN1CCOCC1`, the composite z-score in assay [1] was 1.35; in assay [2] it was -0.135; in [3] it was 0.775; in assay [5], 1.41; in assay [6], 1.21; in assay [7], 0.131. Further, the composite z-score is 1.19 in assay [8]; 0.248 in assay [9]; 0.903 in [10]; 1.4 in [11]; -0.354 in assay [13]; 0.757 in [14]. For the same molecule, the composite z-score in assay [15] is -0.368; in [16], 0.0246; in assay [17] it was 0.315; in assay [18], 1.03; in [19] it was 0.936; in assay [20] it was 0.755. The z-score was -0.0945 (inactive) in assay [4] and 0.517 in assay [12].
For `C=C(CCCC)/C(=C/C[C@@H](OC(=O)c1ccncc1)c1ccccc1OCCO)c1cnc2ccccc2c1`, the composite z-score was found to be 1.26 in assay [1]; 0.276 in assay [2]; 0.178 in assay [3]; 1.44 in assay [5]; 1.15 in [6]; 1.02 in [7]. For the same molecule, the composite z-score was determined as 1.33 in assay [8]; 0.736 in [9]; 1.69 in [10]; 1.33 in assay [11]; 0.845 in [13]; 0.616 in assay [14]. In addition, the composite z-score in [15] is -0.759; in assay [16], 0.16; in assay [17], -0.0849; in assay [18], -0.218; in assay [19] it was 1.92; in assay [20], 1.35. For the same molecule, the z-score in assay [4] was 1.03 (inactive); in assay [12], -2.77.
`CCCCCCc1nc(C2CC2)cc2c1[Si](C(C)C)(C(C)C)OC2`: the composite z-score in [1] is -0.552; in [2], -0.226; in assay [3], -0.144; in assay [5], -0.729; in assay [6], -0.461; in [7], -0.375. In addition, the composite z-score was -0.762 in [8]; -0.356 in [9]; 0.819 in [10]; -1.03 in assay [11]; -0.53 in assay [13]; 0.208 in assay [14]. Besides, the composite z-score was 0.0599 in assay [15]; -0.184 in assay [16]; -0.214 in assay [17]; -0.0784 in assay [18]; -0.476 in [19]; -0.221 in [20]. Besides, the z-score in assay [4] was -1.71 (inactive); in [12], -0.622.
Turning to `COc1ccc([Si](C)(C)[C@@H]2[C@@H](CC(=O)N(CCO)Cc3ccccc3)O[C@]3(C(=O)N(c4ccccc4)c4ccccc43)[C@H]2C)cc1`, the composite z-score in [1] is 0.908; in assay [2] it was -0.262; in [3], -0.426; in [5], 0.766; in assay [6] it was 0.629; in assay [7], 0.954. In addition, the composite z-score in assay [8] is 1.21; in assay [9], 0.95; in [10], 0.872; in [11], 1.33; in assay [13], 0.739; in assay [14], 0.545. The composite z-score in [15] was 0.0061; in assay [16], -0.0559; in assay [17], -0.135; in assay [18], -0.495; in assay [19], 0.395; in [20], 0.883. Also, the z-score in [4] was -2.14 (inactive); in [12], -4.59.
Take `O=C1O[C@@H](c2ccccc2)[C@@H](c2ccccc2)N2[C@@H](c3ccc(OCCO)cc3)[C@]3(C(=O)Nc4ccccc43)[C@@H](C(=O)O)[C@H]12`: the composite z-score in assay [1] was 0.327; in assay [2], -0.483; in assay [3], 0.273; in assay [5], 0.119; in assay [6], -0.739; in assay [7], -0.38. The composite z-score in assay [8] was -0.415; in [9], -0.32; in assay [10] it was 0.758; in assay [11], 0.908; in [13], -0.318; in [14] it was -0.0663. For the same molecule, the composite z-score is 0.883 in [15]; 0.779 in assay [16]; 0.297 in assay [17]; 2.26 in [18]; -0.308 in assay [19]; 0.323 in assay [20]. In addition, the z-score in assay [4] is -0.715 (inactive); in [12], -1.47.
Regarding `O=C1O[C@H](c2ccccc2)[C@H](c2ccccc2)N2[C@H]1[C@@H](C(=O)NC[C@H](O)c1ccccc1)[C@]1(C(=O)Nc3ccc(C#CCCO)cc31)[C@H]2c1ccc(OCCO)cc1`, the composite z-score in assay [1] amounted to 1.58; in assay [2] it was 0.222; in assay [3] it was 0.0751; in [5], 0.575; in assay [6], 0.739; in assay [7], 0.037. The composite z-score in assay [8] is 0.701; in [9], 0.264; in [10], 0.503; in [11], 1.1; in assay [13], -0.312; in [14], 1.1. Besides, the composite z-score in assay [15] was 0.547; in assay [16], -0.0758; in assay [17], 0.241; in assay [18], 0.509; in assay [19] it was 0.213; in assay [20], 1.16. Moreover, the z-score in assay [4] is 0.613 (inactive); in assay [12], -1.32.
`CN(C)C(=O)C1N=C(c2ccc(OCCCO)cc2)N(c2ccccc2)O1` (stereo not given): the composite z-score in assay [1] was 1.22; in [2], 0.0309; in [3], -0.0552; in assay [5], 1.5; in [6] it was 1.13; in assay [7], 0.662. The composite z-score in assay [8] is 0.739; in assay [9] it was 0.726; in assay [10], -0.319; in assay [11], 1.41; in assay [13] it was 1.28; in assay [14], 1.21. Besides, the composite z-score in assay [15] is -0.0846; in [16], -0.0486; in [17] it was -0.0733; in [18], -0.461; in [19] it was 0.81; in assay [20], 0.741. For the same molecule, the z-score is -1.06 (inactive) in [4] and -0.842 in assay [12].
